# Screening data from PubChem BioAssay.
# Shown is part of a subset that was picked to be rich in hits.
# TbPYK inhibitor = T. brucei pyruvate kinase inhibition; AID 624173; TbPYK enzyme, Kinase-Glo Plus ATP luminescence, 45 min; hit rate 0.12% among 410,000; Q57TT1; Potency, µM (highest dose often 76.8 µM), for the others: top-dose activity, negative = inhibition, hits mostly inhibitors; note: potency is the fitted concentration of half-maximal effect; % is set by controls: 0 for no effect and ±100 for the full control effect; nearly all actives have a fitted effect of over 50% in size
#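 Glycolytic pyruvate kinase of T. brucei was incubated with substrate, test compound and 130 uM ADP for 45 minutes at room temperature. Luminescent Kinase-Glo Plus signal was measured after 10 minutes.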
# Sm TGR inh = inhibitors of Schistosoma mansoni thioredoxin glutathione reductase | Q962Y6 | purified TGR, DTNB reduction, TNB absorbance 405 nm | Potency, µM (titrated, usually from 114 µM), without a hit: at the top dose activity change, negative = inhibition, most hits filed as inhibitors | hit rate 3% among 360,000; note: potency is the fitted concentration of half-maximal effect; % is set by controls: 0 for no effect and ±100 for the full control effect; nearly all actives have a fitted effect of over 60% in size
#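 Kinetic colorimetric format: TGR-catalysed, NADPH-driven DTNB reduction monitored via TNB absorbance. Enzyme dispensed at 20 nM; compound exposure 15 min at room temperature before reaction start.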
# LmPK inh = inhibitors of Leishmania mexicana pyruvate kinase. Q27686. purified LmPK, Kinase-Glo ATP luminescence, 1 h. Potency, µM (doses to about 57.5 µM), for inactives: top-dose activity change, negative = inhibition, hits mostly inhibitors. hit rate 0.37% among 290,000; note: potency is the fitted concentration of half-maximal effect; % is set by controls: 0 for no effect and ±100 for the full control effect
# Target sequence (Q27686 whole entry, looked up): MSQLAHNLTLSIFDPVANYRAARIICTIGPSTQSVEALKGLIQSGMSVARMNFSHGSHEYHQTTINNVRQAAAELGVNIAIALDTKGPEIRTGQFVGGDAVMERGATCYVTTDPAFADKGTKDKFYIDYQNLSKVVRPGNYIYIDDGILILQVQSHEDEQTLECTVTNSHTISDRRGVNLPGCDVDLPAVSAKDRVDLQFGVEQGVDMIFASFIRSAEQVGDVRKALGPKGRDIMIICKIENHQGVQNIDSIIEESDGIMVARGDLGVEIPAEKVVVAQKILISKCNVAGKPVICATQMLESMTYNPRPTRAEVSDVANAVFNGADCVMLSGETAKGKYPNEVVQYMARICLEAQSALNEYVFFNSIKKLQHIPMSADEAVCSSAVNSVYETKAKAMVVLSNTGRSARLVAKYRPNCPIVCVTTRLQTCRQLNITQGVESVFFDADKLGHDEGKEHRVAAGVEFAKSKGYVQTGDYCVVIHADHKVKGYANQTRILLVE
#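 0.1 nM LmPK, 0.5 mM PEP, 0.1 mM ADP; 50 mM imidazole pH 7.2, 7 mM MgCl2, 50 mM KCl; 1 h RT. Kinase-Glo luminescence readout, normalized to no-enzyme (full inhibition) and uninhibited wells.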
# Cycloheximide cs = affects cycloheximide protein synthesis inhibition readout, counter-screen; cell reporter, cycloheximide protein synthesis inhibition counterscreen; max response, %; hit rate 12% among 300,000; AID 2314; in the data active = max response mostly above about 13%, no sharp cut-off; inactive = mostly below about 14%; note: read at 38.3 µM for the half of the compounds with a filed dose; 0% is about no effect
# FBPA Giardia inh = Giardia lamblia aldolase inhibition; A8B2U2; purified Giardia FBPA; Potency, µM (doses to about 59.6 µM), without a hit: top-dose activity, negative = inhibition, usual class: inhibitors; hit rate 0.71% among 290,000; note: potency is the fitted concentration of half-maximal effect; % is set by controls: 0 for no effect and ±100 for the full control effect; nearly all actives have a fitted effect of over 55% in size
#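 Giardia FBPA (40 nM reagent) was preincubated 10 min at RT with compound (up to 57.5 uM final), then substrate plus GAPDH/TPI/NAD/arsenate coupling system with diaphorase/resazurin was added; resorufin fluorescence (525/598 nm) was read after 20 min.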
# Shiga inhibitor = Shiga toxin inhibition; Vero cells, Shiga toxin protein synthesis inhibition reporter; hit rate 9.2% among 290,000; AID 2315; inhibition, % at 38.7 µM; in the data active = inhibition mostly above about 28%, no sharp cut-off; inactive = mostly below about 43%; note: 0% is about no effect
# * = called active by the depositor; ? = inconclusive; · = not tested or not shown; [ ] = remark or other dose. Unless noted, calls come from the whole dose curve; as a rule, active = well fitted curve in the direction sought with a large enough effect; inconclusive = small, poorly fitted or top-dose-only effect, or another doubt; inactive = no such curve, though single readings can be large; an effect the other way counts as inactive or inconclusive.
SMILES,TbPYK inhibitor,Sm TGR inh,LmPK inh,Cycloheximide cs,FBPA Giardia inh,Shiga inhibitor
CCOC(=O)Cn1c(=O)oc2cc(S(=O)(=O)N3CCC(C(=O)OCC)CC3)ccc21,-1%,-1%,·,·,·,·
COc1cccc(NC(=S)Nc2ccc(F)cc2)c1,-2%,?,-1%,2,-16%,35
Cc1cc(S(=O)(=O)c2ccc([N+](=O)[O-])cn2)ccc1Br,-10%,·,·,·,·,·
O=C(Nc1ccc2[nH]ccc2c1)c1cccs1,-10%,9%,-26%,27*,-2%,55*
CCc1cc(C(=O)OC)c(NC(=O)c2ccoc2C)s1,-17%,3%,4%,-2,·,3
NC(=O)c1ccc(-c2ccc(Br)cc2)o1,-2%,40µM*,-3%,13,-1%,56*
CCc1nc(SCc2ccc(OCC(C)C)cc2)n[nH]1,0%,5%,4%,32*,-19%,58*
CN(CCOc1ccc(Cl)cc1)C(=O)C1CCN(C(=O)c2ccc(F)cc2)CC1,-2%,-3%,-2%,-3,·,-13
C[C@@H](O[C@H]1OCCN(Cc2n[nH]c(=O)[nH]2)[C@@H]1c1ccc(F)cc1)c1cc(C(F)(F)F)cc(C(F)(F)F)c1,-7%,·,·,·,·,·
COC(=O)c1sccc1NC(=O)Nc1cccc(OC)c1,-22%,-21%,-17%,45*,·,40*
S=C(c1ccc(-c2cc(Cl)ccc2Cl)o1)N1CCCCC1,-13%,3%,-2%,4,7%,7
COc1ccc(-c2csc(NC(=O)CSc3nc(SC)ns3)n2)cc1,0%,2%,4%,39*,-18%,57*
S=c1[nH]nc(-c2ccccc2Cl)n1/N=C/C=C/c1ccco1,?,20µM*,-4%,-3,-10%,2
COc1ccc(OCC(=O)N(C)Cc2ccccc2)cc1,-8%,1%,-1%,16,1%,33
Cc1ccc(NC(=O)COC(=O)/C(=C/c2cccs2)c2cccs2)cc1S(=O)(=O)N(C)C,2%,1%,-1%,31*,-5%,89*
CCOC(=O)/C(=N/Nc1ccc(C)cc1)S(=O)(=O)c1ccc(Cl)cc1,-10%,-23%,-2%,23*,2%,29
COC(=O)c1ccc(N2C(=O)CC(N3CCN(c4ccccc4)CC3)C2=O)cc1 (centres undefined),0%,·,·,·,·,·
CCC(Oc1ccc(F)cc1)C(=O)Nc1nc(-c2ccc(F)cc2)ns1 (centres undefined),-4%,42%,·,·,·,·
Cc1ccc(NC(=O)CCC(=O)c2cccs2)c(O)c1,2%,-2%,-1%,66*,3%,74*
O=C(c1ccc2c3n(nc2c1)-c1ccc(Cl)cc1CO3)N1CCOCC1,-21%,1%,16µM*,21*,0%,56*
O=C1NC(=Nc2ccccc2)c2c1cccc2[N+](=O)[O-],4%,-6%,3%,19*,-27%,21
O=C(/C=C/c1ccc(Cl)cc1Cl)Nc1cccc(S(=O)(=O)NC2=NCCC2)c1,-18%,4%,2%,14*,0%,44
COc1ccc(/C=C/C(=O)N2CCC(c3ccccc3)C2)cc1 (centres undefined),-8%,-16%,2%,12,-1%,12
NC(=S)Nc1cccc2cccnc12,2%,2%,4%,4,-3%,15
Cc1sc(NC(=O)COc2ccccc2)c(C#N)c1-c1ccccc1,-11%,-16%,1%,23*,-1%,-5
SMILES,TbPYK inhibitor,Sm TGR inh,LmPK inh,Cycloheximide cs,FBPA Giardia inh,Shiga inhibitor
Clc1ccc(-c2noc3ncnc(NCCc4ccccc4)c23)cc1,-8%,-5%,·,·,·,·
C/C=C\C=C/C(=O)Nc1cccc(C2=NOC3(C2)C[C@@H](C(N)=O)N(C(=O)/C=C/C=C\C)C3)c1 (some centres undefined),?,?,1%,2,-29%,-11
C/C(=N\N=c1/scc(C)n1Cc1ccco1)c1cccc([N+](=O)[O-])c1,0%,-7%,5%,18*,-7%,24
Cc1c(Cl)cccc1NC(=O)C(=O)NCCc1csc(-c2cccc(F)c2)n1,3%,-1%,·,·,·,·
CC1(C)CC(=O)c2cc(-c3nc(-c4ccc(Br)cc4)cs3)c(=O)n(-c3ccccc3)c2C1,3%,8%,·,·,·,·
CN(CC(=O)Nc1ccc(Br)cc1)Cc1ccccc1,4%,-4%,0%,19*,0%,7
Cc1ccc(S(=O)(=O)N2CCN(S(=O)(=O)c3cccs3)CC2)cc1,-2%,5%,-6%,33*,·,56*
COc1ccc(NC(=O)c2ccc(-n3cccn3)c([N+](=O)[O-])c2)cc1,3%,40µM*,0%,0,-16%,27
COc1ccccc1C(=O)Nc1nnc(SCc2cc(=O)c3cc(Cl)ccc3[nH]2)s1,-8%,-5%,·,·,·,·
COc1ccc(C)cc1N(C)C(=O)c1sc2nc3n(c(=O)c2c1C)CCCCC3,-2%,22µM*,·,·,·,·
COc1ccc2nc(NC(=O)CSc3nnnn3C3CCCCC3)sc2c1,12%,-1%,7%,3,-6%,19
Cc1ccc(O)c(NC(=O)c2ccco2)c1,-25%,-7%,-27%,36*,2%,56*
CCc1ccc2nc(N(CCN(C)C)C(=O)c3ccc4ncsc4c3)sc2c1,-25%,?,-6%,68*,·,117*
COCCNC(=O)CN1N=C(c2ccc(OC)cc2)CCC1=O,8%,-15%,-3%,-3,-11%,-3
Cc1cc(/C=C2\SC(=O)N(CC(=O)Nc3ccccc3F)C2=O)c(C)n1C,-4%,25µM*,-4%,-2,-4%,-8
O=C(O)c1cc(-c2ccc(Cl)cc2)n[nH]1,5%,-1%,0%,1,12%,-16
COc1ccccc1CNC(=O)C(=O)NCC(c1ccco1)S(=O)(=O)c1cccs1 (centres undefined),5%,8.9µM*,·,·,·,·
Cc1ccc(S(=O)(=O)N[C@H](C(=O)OCC(=O)NC(=O)C2CCCCC2)C(C)C)cc1,4%,·,·,·,·,·
CN1CCN(C(=O)C2=C[C@H](c3ccccc3)C[C@H](OCc3ccc(CO)cc3)O2)CC1,-3%,?,0%,7.5*,-6%,1
CC1CC(C)C(=O)C(C(O)CC2CC(=O)NC(=O)C2)C1 (centres undefined),3%[157 µM],·,·,·,·,·
